# The supplement of paper PMC10646978
# ± gives the standard deviation.
# How the values were obtained:
# Settings in all cases: modulator concentration 10 µM
# [1] = test system: RAW-Dual (murine macrophage reporter line); assay: NF-kB reporter (SEAP) activity fold change vs agonist alone; higher = enhanced NF-kB activity
# Summary of the method: (§1)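 RAW-Dual murine macrophage reporter cells were seeded at 50 000 per well in 384-well plates and pre-incubated 1 hour at 37 °C with compound pin-transferred to 10 μM final. After 1 hour, a PRR agonist was added and cells incubated overnight. Supernatant NF-κB (SEAP, QUANTI-Blue, 620 nm absorbance) and IRF (Lucia luciferase, QUANTI-Luc, luminescence) signals were divided by the mean agonist-only control on the same plate to give fold change. Two replicate plates were averaged, with errors by propagation.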
# [2] = test system: RAW-Dual (murine macrophage reporter line); assay: IRF reporter (Lucia luciferase) activity fold change vs agonist alone; higher = enhanced IRF activity
# Summary of the method: as §1
# [3] = test system: RAW-Dual (murine macrophage reporter line); assay: viability score (confluency relative to resting cells, overnight) (fraction); higher = more viable, active = viable (0.7 or more)
# Summary of the method: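 RAW-Dual macrophages in 384-well plates were incubated overnight with compound, final concentration 10 μM. Confluency images from IncuCyte were processed in IncuCyte software into two masks covering all imaged wells. The viability score is each well's confluency relative to resting cells, and a compound met the cutoff when both masks exceeded 70% of resting cells.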
# [4] = agonist: CpG ODN 1826 0.5 ug/mL
SMILES,"NF-kB reporter [1, 4]",NF-kB reporter ([1]; agonist: LPS 0.1 ug/mL),NF-kB reporter ([1]; agonist: MPLA […]),IRF reporter ([2]; agonist: 3'3'-cGAMP 10 ug/mL),IRF reporter ([2]; agonist: LPS 0.1 ug/mL),IRF reporter ([2]; agonist: MPLA […]),viability score [3]
Clc1cccc(CNCCc2c[nH]c3ccccc23)c1,0.317 ± 0.028,0.978 ± 0.11,0.992 ± 0.099,1.13 ± 0.028,2.3 ± 0.24,1.7 ± 0.26,0.258 (inactive)
CC(C)c1c(CN(C)C(C)Cc2ccccc2)n(C)n(-c2ccccc2)c1=O (centres undefined) [Prestw-703],1.35 ± 0.082,1 ± 0.17,1.05 ± 0.067,0.792 ± 0.03,1.02 ± 0.073,0.995 ± 0.14,0.998 (active)
CN1C(=O)C(=Cc2nc3ccccc3c(=O)n2-c2ccccc2)c2ccccc21,1.01 ± 0.088,0.867 ± 0.097,1.65 ± 0.63,1.08 ± 0.052,1.32 ± 0.23,1.29 ± 0.24,1.05 (active)
COc1ccc(CNCCc2c[nH]c3ccccc23)cc1C,0.373 ± 0.058,0.574 ± 0.054,1.22 ± 0.06,0.782 ± 0.08,1.04 ± 0.052,2.55 ± 0.19,0.154 (inactive)
Cc1cc(C(=O)N2C3CCC2c2cncnc2C3)c(C)o1 (centres undefined),1.03 ± 0.087,1.06 ± 0.092,1 ± 0.036,0.974 ± 0.066,0.94 ± 0.06,0.832 ± 0.13,0.999 (active)
Cc1ccccc1N1C(=O)C(=Cc2ccc(-c3ccc(C(=O)O)c(Cl)c3)o2)C(=O)NC1=S,0.617 ± 0.049,1.05 ± 0.067,0.9 ± 0.066,0.692 ± 0.017,1.24 ± 0.24,0.964 ± 0.2,1.01 (active)
COc1ccc2c(c1)[nH]c1c(C)nccc12,0.6 ± 0.047,0.885 ± 0.074,0.949 ± 0.09,0.431 ± 0.019,0.653 ± 0.11,0.594 ± 0.11,1.03 (active)
